Experimental data from PubChem BioAssay (NCATS).
Inconclusive results are not listed. Calls of active or inactive are those of the source. Unless noted, the call rests on the fitted dose curve; in most records, active means well fitted cell-killing curve with a large enough effect; inconclusive means small, poorly fitted or top-dose-only effect; inactive means flat fitted curve, though single readings scatter.

Assays:
[1] = Cell Viability - LYMP2-025 (AID 976); further: series mostly up to about 92 µM
Method in brief: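 Seed 2500 LYMP2-025 cells/well; 5 hr at 37 C; add compound; 24 hr at 37 C; add CellTiter-Glo; 30 min RT; read luminescence. AC50 from Hill-modelled concentration-response.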

[2] = Cell Viability - LYMP2-002 (AID 977);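 further: series mostly up to about 92 µM; compound exposure lasted 24 h at 37 °C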
Method in brief: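 Human lymphoblastoid LYMP2-002 cells, 2500 per well, exposed to compounds for 24 h at 37 C in complete medium; viability read as intracellular ATP by CellTiter-Glo luminescence, AC50 from Hill fits.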

[3] = Cell Viability - LYMP2-006 (AID 978); further: series mostly up to about 92 µM; nearly all actives have a fitted effect of over 60% in size
Method in brief: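 Concentration-dependent loss of intracellular ATP in a human lymphoblastoid line after 24 hr treatment at 37 C was measured by CellTiter-Glo luminescence, with AC50 values obtained from standard Hill-equation modelling.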

[4] = Cell Viability - LYMP2-007 (AID 979);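 further: cells exposed to compound for 24 h before reading; nearly all actives have a fitted effect of over 60% in size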
Method in brief: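 Luminescent ATP signal (CellTiter-Glo) serves as the viability read-out after 24 hr compound treatment of lymphoblastoid cells in complete medium at 37 C. Concentration-response data were fitted to the Hill equation to give AC50 values.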

[5] = Cell Viability - LYMP2-008 (AID 980); further: nearly all actives have a fitted effect of over 60% in size
Method in brief: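 qHTS, human lymphoblastoid line, 2500 cells/well; 5 hr preincubation, 24 hr compound, 37 C. CellTiter-Glo ATP luminescence. AC50 via Hill equation. Tetraoctylammonium bromide positive control.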

[6] = Cell Viability - LYMP2-010 (AID 981); further: nearly all actives have a fitted effect of over 55% in size
Method in brief: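 Luminescent ATP signal (CellTiter-Glo) served as the viability read-out. Cells of the human lymphoblastoid line were treated with compound over a concentration range for 24 hours at 37 C, and AC50 values came from Hill-equation modeling.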

[7] = Cell Viability - LYMP2-012 (AID 982);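 further: cellular ATP by luciferase luminescence where a drop means cytotoxicity; cells exposed to compound for one day before reading; nearly all actives have a fitted effect of over 55% in size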
[8] = Cell Viability - LYMP2-014 (AID 983); further: series mostly up to about 92 µM; nearly all actives have a fitted effect of over 50% in size
Method in brief: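 Luminescent ATP signal (CellTiter-Glo, 30 min at room temperature) serves as the viability read-out after 24 hr compound exposure at 37 C. Cells were seeded at 2500 per well and settled 5 hr beforehand.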

[9] = Cell Viability - LYMP2-016 (AID 984); further: nearly all actives have a fitted effect of over 55% in size
Method in brief: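 Acute toxicity in a Coriell human lymphoblastoid line is scored as loss of intracellular ATP over 24 h of treatment in complete medium. CellTiter-Glo signal is fitted across concentrations with the Hill equation to give AC50.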

[10] = Cell Viability - LYMP2-018 (AID 985); further: nearly all actives have a fitted effect of over 50% in size
Method in brief: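 Luminescent ATP signal (CellTiter-Glo, read after 30 min at room temperature) reports viable cells after 24 hr compound treatment at 37 C. Concentration-response data were fitted to the standard Hill equation for AC50.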

[11] = Cell Viability - LYMP2-020 (AID 986); further: series mostly up to about 92 µM; nearly all actives have a fitted effect of over 55% in size
Method in brief: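 Luminescent ATP signal (CellTiter-Glo, 30 min at room temperature) is the read-out after 24 h compound treatment of lymphoblastoid cells at 37 C. AC50 values come from Hill-equation fits across concentrations.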

[12] = Cell Viability - LYMP2-022 (AID 987); further: nearly all actives have a fitted effect of over 55% in size
Method in brief: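 qHTS: human lymphoblastoid cells 2500/well; 5 hr 37 C; cpd added; 24 hr 37 C; CellTiter-Glo, 30 min RT; luminescence. AC50 via Hill fit; tetraoctylammonium bromide positive ctrl.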

[13] = Cell Viability - LYMP2-024 (AID 988); further: nearly all actives have a fitted effect of over 60% in size
Method in brief: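 Steps: seed 2500 cells/well, 5 hr 37 C; add compound, 24 hr 37 C; add CellTiter-Glo, 30 min room temperature; read luminescence. AC50 derived by Hill modelling of concentration-dependent ATP loss.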

[14] = Cell Viability - LYMP2-026 (AID 989); further: nearly all actives have a fitted effect of over 50% in size
Method in brief: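 Luminescent ATP signal (CellTiter-Glo, 30 min room temperature) measures viable lymphoblastoid cells after 24 hr compound treatment at 37 C. Decreased ATP reflects acute toxicity; AC50 values come from Hill-equation modeling.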

[15] = Cell Viability - LYMP1-002 - Assay at 24 hr (AID 993)
Method in brief: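 Cells plated 2500/well, 5 hr 37 C; compounds added, 24 hr 37 C; CellTiter-Glo added, 30 min RT; luminescence read. Tetraoctylammonium bromide positive control. Hill-equation AC50.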

[16] = Cell Viability - LYMP1-002 - Assay at 40 hr (AID 994); further: nearly all actives have a fitted effect of over 60% in size
Method in brief: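 Luminescent ATP signal served as the viability readout, with decreases taken as toxicity. Cells were treated with compounds across a concentration range for 40 hours at 37 C, and AC50 values came from standard Hill modeling.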

[17] = qHTS Assay for Identification of Small Molecule Inducers of Hypoxia Response (AID 2120; active means well fitted curve in the direction sought with a large enough effect in the signal ratio, with a control signal flat, not every such curve was filed as active; the % refers to the signal ratio)
Method in brief: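 ME-180 HRE-bla cells plated in Opti-MEM/0.5% dialyzed FBS, rested 4-5 h, then dosed with compound titrations by pin tool. After 17 h at 37 degrees C, CCF4 dye loaded 2.5 h at RT; 460/530 nm ratio gave %Activity and AC50.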

Measured: Potency

N#CC1(O)CCCCC1
inactive: [1] | [2] | [3] | [4] | [5] | [6] | [7] | [8] | [9] | [10] | [11] | [12] | [13] | [14] | [15] | [16] | [17]

NC=O
inactive: [1] | [2] | [3] | [4] | [5] | [6] | [7] | [8] | [9] | [10] | [11] | [12] | [13] | [14] | [15] | [16] | [17]

C=C(C)C(=O)OC
inactive: [1] | [2] | [3] | [4] | [5] | [6] | [7] | [8] | [9] | [10] | [11] | [12] | [13] | [14] | [16] | [17]

CC(=O)c1cccc([N+](=O)[O-])c1
inactive: [1] | [2] | [3] | [4] | [5] | [6] | [7] | [8] | [9] | [10] | [11] | [12] | [13] | [14] | [15] | [16] | [17]

c1ccc(Nc2ccccc2)cc1
inactive: [1] | [2] | [3] | [4] | [5] | [6] | [7] | [8] | [9] | [10] | [11] | [12] | [13] | [14] | [16] | [17]

CC1CCC2CC1C2(C)C (stereo not given)
inactive: [1] | [2] | [3] | [4] | [5] | [6] | [7] | [8] | [9] | [10] | [11] | [12] | [13] | [14] | [15] | [16] | [17]

Nc1nc(-c2ccccc2)cs1
inactive: [1] | [2] | [3] | [4] | [5] | [6] | [7] | [8] | [9] | [10] | [11] | [12] | [13] | [14] | [15] | [16] | [17]

c1ccc2[nH]cnc2c1
inactive: [1] | [2] | [3] | [4] | [5] | [6] | [7] | [8] | [9] | [10] | [11] | [12] | [13] | [14] | [16] | [17]

O=C1OC(=O)c2c(Br)c(Br)c(Br)c(Br)c21
inactive: [1] | [2] | [3] | [4] | [5] | [6] | [7] | [8] | [9] | [10] | [11] | [12] | [13] | [15] | [16] | [17]

CC(C)C=O
inactive: [1] | [2] | [3] | [4] | [5] | [6] | [7] | [8] | [10] | [11] | [12] | [13] | [14] | [15] | [16] | [17]

Nc1nc(CC(=O)O)cs1
inactive: [1] | [2] | [3] | [4] | [5] | [6] | [7] | [8] | [10] | [11] | [12] | [13] | [14] | [15] | [16] | [17]

C=CCCCCCCC=C
inactive: [1] | [2] | [3] | [4] | [5] | [6] | [7] | [8] | [9] | [10] | [11] | [12] | [14] | [15] | [17]

Cc1ccc(C(=O)O)cc1
inactive: [1] | [2] | [3] | [4] | [5] | [6] | [7] | [9] | [10] | [11] | [12] | [15] | [16] | [17]
